Measured values published in the supplement of paper PMC6089552.
Out of some 3,200 compounds screened, about 300 (9.4%) showed activity. What follows is part of a selection rich in actives, with near analogues and random picks from the rest.

Test system: A673/TR/shEF
Test: cell viability (LOESS-normalised, relative to median of negative controls) (log2 ratio); higher = more viable cells (less compound effect), active = hit call of the paper (over 3 MAD below the median)
Settings: treatment time: 72 h
Method in brief: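 Doxycycline, present or absent from 24 h before compounds, was used to induce EWS-FLI1 shRNA knockdown in A673/TR/shEF Ewing sarcoma cells at 1,500 per well in 384-well plates. Cells then received library compounds at two or more concentrations, or DMSO controls, for three days. Viability was measured by CellTiter-Glo luminescence on an Envision reader, and per-plate LOESS correction, division by the negative-control median and log2 transformation followed.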

[1] = 0.25 µM, library screen: screen1, EWS-FLI1 expression: high (no doxycycline)
[2] = 0.25 µM, library screen: screen1, EWS-FLI1 expression: low (doxycycline-induced shRNA knockdown)
[3] = 2.5 µM, library screen: screen1, EWS-FLI1 expression: high (no doxycycline)
[4] = 2.5 µM, library screen: screen1, EWS-FLI1 expression: low (doxycycline-induced shRNA knockdown)
[5] = 0.025 µM, library screen: screen1, EWS-FLI1 expression: high (no doxycycline)
[6] = 0.025 µM, library screen: screen1, EWS-FLI1 expression: low (doxycycline-induced shRNA knockdown)
[7] = 25 µM, library screen: screen1, EWS-FLI1 expression: high (no doxycycline)
[8] = 25 µM, library screen: screen1, EWS-FLI1 expression: low (doxycycline-induced shRNA knockdown)

Measured: cell viability (log2)

Cc1cc(=O)c2c(O)c3c(cc2o1)OCC(C)CC3 (configuration not stated)
inactive: [1] 0.0148 | [2] 0.14 | [3] 0.0878 | [4] 0.127

CN=C(N)NCCCC(N)C(=O)O (configuration not stated)
inactive: [1] 0.0723 | [2] 0.0246 | [3] -0.0207 | [4] -0.0108

CC1(C)C(=O)C=C[C@]2(C)C3CC[C@@]4(C)[C@H](c5ccoc5)OC(=O)[C@H]5O[C@]54[C@]3(C)C(=O)C[C@@H]12 (some centres not stated)
inactive: [1] 0.0539 | [2] 0.0813 | [3] 0.0765 | [4] 0.119

CC(C)=CCCC(C)(O)C1CC=C(C)CC1 (configuration not stated)
inactive: [1] 0.0431 | [2] -0.0174 | [3] 0.0996 | [4] 0.0501

COC(=O)c1c(C)cc(OC(=O)c2c(C)cc(O)c(CO)c2O)c(C)c1O
inactive: [1] 0.129 | [2] 0.0318 | [3] 0.139 | [4] 0.0883

Cc1nc(-c2ccc(NC(=O)c3ccccc3)cc2)cs1
inactive: [1] 0.118 | [2] 0.115 | [3] 0.0995 | [4] 0.089

Nn1c(SCC(=O)c2ccc(Cl)cc2)nc2ccccc2c1=O
inactive: [1] 0.102 | [2] 0.0418 | [3] 0.24 | [4] 0.000811

Cc1ccc(NC(=O)c2cccc(N(C)C)c2)cc1NC(=O)c1ccc(O)cc1
active: [3] -0.147 | [7] -0.322
0.277: [1]
inactive: [5] 0.191 | [6] -0.0357 | [2] 0.139 | [4] 0.168 | [8] 0.196

NC[C@@H]1O[C@H](O[C@H]2[C@@H](O)[C@H](O[C@@H]3[C@@H](O)[C@H](N)C[C@H](N)[C@H]3O[C@H]3O[C@H](CO)[C@@H](O)C[C@H]3N)O[C@@H]2CO)[C@H](N)[C@@H](O)[C@@H]1O[C@H]1O[C@H](CO)[C@@H](O)[C@H](O)[C@@H]1O
inactive: [1] 0.156 | [2] 0.0397 | [3] 0.0315 | [4] 0.0591

CC(=O)Nc1cccc(O)c1
inactive: [1] 0.142 | [2] 0.0568 | [3] 0.211 | [4] -0.0215

C[C@]12CC[C@@H](O)C[C@H]1CC[C@@H]1[C@@H]2C(=O)C[C@@]2(C)[C@H]1CC[C@]2(O)C(=O)CO
inactive: [1] 0.162 | [2] 0.116 | [3] 0.185 | [4] 0.0107

CC1(C)Oc2ccc3ccc(=O)oc3c2C[C@H]1O
inactive: [1] 0.0366 | [2] -0.00203 | [3] 0.0909 | [4] 0.0204

Cc1cc(=O)oc2cc(O)c(O)cc12
inactive: [1] -0.0238 | [2] 0.0536 | [3] 0.00784 | [4] 0.0751

Cc1cc(=O)oc2cc(O)ccc12
inactive: [1] 0.129 | [2] 0.0733 | [3] 0.103 | [4] -0.0344

Cc1cc(=O)oc2c(O)c(O)ccc12
active: [1] -0.0965
inactive: [2] -0.0218 | [3] 0.0459 | [4] 0.107

N#CC1=C(N)Oc2cc(N)ccc2C1c1ccc(OCc2ccccc2)cc1 (configuration not stated)
inactive: [1] 0.04 | [2] 0.0479 | [3] 0.099 | [4] 0.204

CC(C)C[C@H](N)CSSC[C@@H](N)CC(C)C
inactive: 0.25 µM, library screen: screen2, EWS-FLI1 expression: high (no doxycycline) 0.107 | 0.25 µM, library screen: screen2, EWS-FLI1 expression: low (doxycycline-induced shRNA knockdown) 0.1 | 2.5 µM, library screen: screen2, EWS-FLI1 expression: high (no doxycycline) 0.104 | 2.5 µM, library screen: screen2, EWS-FLI1 expression: low (doxycycline-induced shRNA knockdown) 0.0902

CCCCOCCOC(=O)CCCOc1ccc(Cl)cc1Cl
inactive: [1] 0.0256 | [2] 0.038 | [3] 0.0946 | [4] 0.127

CN(C)CCCn1cc(C2=C(c3c[nH]c4ccccc34)C(=O)NC2=O)c2ccccc21
0.291: [4]
active: [3] -0.136 | [7] -0.422
inactive: [5] 0.176 | [6] 0.147 | [1] 0.197 | [2] 0.193 | [8] 0.0609

Cn1cc(C2=C(c3cn(CCCSC(=N)N)c4ccccc34)C(=O)NC2=O)c2ccccc21
active: [3] -1.27 | [4] -0.615 | [7] -4.25 | [8] -2.05
inactive: [5] 0.0502 | [6] 0.0613 | [1] -0.0731 | [2] 0.0259

Cn1cc(C2=C(c3ccc(Cl)cc3Cl)C(=O)NC2=O)c2ccccc21
inactive: 0.103 µM, library screen: screen3, EWS-FLI1 expression: high (no doxycycline) 0.039 | 0.103 µM, library screen: screen3, EWS-FLI1 expression: low (doxycycline-induced shRNA knockdown) 0.0193 | 0.308 µM, library screen: screen3, EWS-FLI1 expression: high (no doxycycline) 0.0253 | 0.308 µM, library screen: screen3, EWS-FLI1 expression: low (doxycycline-induced shRNA knockdown) 0.0244 | 0.926 µM, library screen: screen3, EWS-FLI1 expression: high (no doxycycline) 0.0632 | 0.926 µM, library screen: screen3, EWS-FLI1 expression: low (doxycycline-induced shRNA knockdown) 0.00111 | 2.8 µM, library screen: screen3, EWS-FLI1 expression: high (no doxycycline) 0.0516 | 2.8 µM, library screen: screen3, EWS-FLI1 expression: low (doxycycline-induced shRNA knockdown) -0.00589 | 8.3 µM, library screen: screen3, EWS-FLI1 expression: high (no doxycycline) 0.0741 | 8.3 µM, library screen: screen3, EWS-FLI1 expression: low (doxycycline-induced shRNA knockdown) 0.0603 | 25 µM, library screen: screen3, EWS-FLI1 expression: high (no doxycycline) 0.04 | 25 µM, library screen: screen3, EWS-FLI1 expression: low (doxycycline-induced shRNA knockdown) 0.0754

O=C(Nc1c(-c2ccccc2)nc2ccc(Cl)cn12)c1ccc(F)cc1
inactive: [1] 0.0947 | [2] 0.0794 | [3] 0.184 | [4] -0.0685

NCC1OC(OC2C(N)CC(N)C(OC3OC(CO)C(O)C(N)C3O)C2O)C(O)C(O)C1O (configuration not stated)
inactive: [1] 0.121 | [2] -0.0254 | [3] 0.206 | [4] 0.0929
